Assay results taken from PubChem BioAssay (NCATS).
“And” between values parts separate entries of the source, which are not always exact repeats. Equal values may be shown once. Records with an inconclusive call do not appear. A number with no mark means an inactive call. The source made the active and inactive calls. Calls come from the whole dose curve; as a rule, active = well fitted activation curve with a large enough effect; inconclusive = small, poorly fitted or top-dose-only effect; inactive = no such curve, though single readings can be large or run the other way.

target: Cellular tumor antigen p53 (Homo sapiens) (UniProt P04637); assay: Primary qHTS for small molecule compounds that upregulate eGFP-tagged delta133p53alpha (in N-terminal) cells. (AID 2060322); settings: NCI-H358 eGFP-delta133p53alpha fluorescence, 24 h; activation: hits give high values; note: nearly all actives have a fitted effect of over 75% in size;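 for activation: cells pre-induced with doxycycline then dosed without doxycycline; series mostly up to about 56 µM; 0% = DMSO vehicle and 100% = reference activator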
Description: Assay Development and Screening Technology
National Center for Advancing Translational Sciences (NCATS),
National Institute of Health (NIH), Rockville, Maryland
Cellular senescence (CS) is one of the hallmarks of aging and age-related diseases. Senescent cells are characterized by an irreversible growth arrest, an increase in senescence-associated beta-galactosidase (SA-beta-gal) activity and p16INK4a expression, an activation of the DNA damage response pathways, and the emergence of a senescence-associated secretory phenotype (SASP).
Delta133p53alpha, a human/primate-specific p53 protein isoform, delays or inhibits the induction of CS and SASP in various types of human cells, including progeria-derived fibroblasts, primary normal astrocytes, and CD8+ T lymphocytes. Induction of delta133p53alpha with small molecule compounds may provide therapeutic opportunities for inhibition of senescence/SASP-associated pathologies in progeria syndromes, astrocyte-mediated neuroprotection in neurodegenerative diseases, and possibly prevention and treatment of a wider range of senescence- and aging-associated diseases.
Here we report the development and validation of a cell-based quantitative high throughput screening (qHTS) assay in 1,536-well format. This qHTS assay uses the NCI-H358 cell line with doxycycline-inducible expression of enhanced green fluorescent protein (eGFP)-tagged delta133p53alpha, which allows efficient and highly quantitative measurement of the protein levels.
PROTOCOL TABLE (as described by Inglese J, Shamu CE and Guy RK. 2007)
SEQUENCE No. (e.g., 1, 2, 3, etc.); […] (e.g., Cells, Incubation, Reagent, etc.); VALUE; DESCRIPTION.
1; Cells; 4uL; 800 doxycycline treated cells / well in doxycycline-free media, 1536-well black, clear-bottom low base Aurora microplates.
2; Compounds; 23 nL; Kalypsis pin tool (Wako) equipped with 1536-well pin heads, 5-azacytidine positive control.
3; Incubation; 24 hr; 37C, 5% CO2; 95% relative humidity.
4; Aspiration; 1x; BioTek EL406 washer dispenser (Agilent).
5; Fixing; 3.5% paraformaldehyde, BioTek EL406 washer dispenser (Agilent).
6; Washing; 1x PBS; BioTek EL406 washer dispenser (Agilent).
7; Nuclei staining; 1:1000 dilution of Hoechst 33342 (Thermofisher), BioTek EL406 washer dispenser (Agilent).
8; Incubation; 20 min; in the dark at room temperature.
9; Washing; 2x, 1x PBS (ThermoFisher), BioTek EL406 washer dispenser (Agilent).
10; Reagent; 10 uL; 1x PBS per well, sealed with clear adhesive tape.
NOTES (numbers refer to sequence numbers above).
1. NCI-H358 cells expressing eGFP-tagged delta133p53alpha were grown in T75 culture flasks and treated with doxycycline for 24h, at 10 ng/ml for eGFP-D133p53a cells (N-terminal cell) and 100 ng/ml for D133p53a-eGFP cells (C-terminal cells). Cells were trypsinized, counted using a Counted 3 Automated Cell Counter (Thermo Fisher), and diluted to a concentration of 200,000 cells/ml. A Multidrop Combi Reagent Dispenser (ThermoFisher) was used to dispense 800 cells/well in […] of doxycycline-free media, into 1536-well black/clear bottom low base plates (AuroraMicroplates).
2. After plating cells, 23 nl of compound library, DMSO vehicle control or positive control (5-azacytidine) were transferred by Pin Tool (Wako). The plate map layout was the same for each plate: (column 1) non-doxycycline treated cells + DMSO vehicle control; (column 2) doxycycline treated cells + DMSO vehicle control baseline; (column 3) doxycycline treated cells + positive control 57.5 uM final concentration 5-azacytidine; (column 4) doxycycline treated cells + serial dilution of 5-azacytidine, 16-point 1:2 titration spanning 1.8 nM to […] final concentration; (columns 5-48) doxycycline treated cells + titration of library compounds.
3. Cells were incubated at 37 °C, 5 % CO2, 95% RH with breathable metal lid for 24h.
4-10. […] After two washes, 10 ul of 1X PBS (Thermo Fisher) was dispensed to each well. Clear adhesive plate seals (VWR) were applied and plates stored at 4 °C.
11. […]
Potency is the fitted concentration of half-maximal effect.

Chain of Cellular tumor antigen p53 (Homo sapiens) (P04637 whole entry, looked up): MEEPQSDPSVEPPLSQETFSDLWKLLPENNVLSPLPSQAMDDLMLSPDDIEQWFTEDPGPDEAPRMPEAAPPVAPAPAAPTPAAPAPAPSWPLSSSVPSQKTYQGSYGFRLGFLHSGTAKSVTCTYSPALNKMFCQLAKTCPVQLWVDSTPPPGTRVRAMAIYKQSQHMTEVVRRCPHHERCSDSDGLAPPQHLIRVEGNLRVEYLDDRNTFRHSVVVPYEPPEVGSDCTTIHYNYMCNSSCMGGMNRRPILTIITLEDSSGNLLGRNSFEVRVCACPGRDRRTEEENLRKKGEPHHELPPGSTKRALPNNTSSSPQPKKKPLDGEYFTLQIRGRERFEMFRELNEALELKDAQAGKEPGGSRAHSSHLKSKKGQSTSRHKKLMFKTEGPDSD

| Structure (SMILES) | Potency | activation |
| --- | --- | --- |
| Cc1ncc(NC(=O)c2ccc(CN3CCN(C)CC3)c(C(F)(F)F)c2)cc1Nc1nccc(-c2cccnc2)n1 | 23.9 µM (active) |  |
| COc1ccc(C2(C#N)CCC(C(=O)O)CC2)cc1OC1CCCC1 (stereo not given) |  | -6.96% and -15.7% |
| Cc1ncc(CO)c(C=O)c1O |  | -3.35% |
| NC(=O)[C@H](O[C@@H]1O[C@H](CO)[C@@H](O)[C@H](O)[C@H]1O)c1ccccc1 |  | 17.9% |
| O=C1NC(=O)C(c2cn3c4c(cccc24)CCC3)C1c1c[nH]c2ccccc12 (stereo not given) |  | 18.6% |
| CC(C)C1(O)NC(=O)C(CC2(O)c3ccccc3N3C(=O)C(C)(C)NC32)n2c1nc1ccccc1c2=O (stereo not given) |  | -3.05% |
| C#CCCCn1cc(-c2cccc3c2N[C@@H](C)CC(=O)N3)cn1 |  | -18.8% |
| Nc1ncnc2c1ncn2[C@@H]1O[C@H](COP(=O)(O)O)[C@@H](O)[C@H]1O |  | 5.08% |
| CCCCCCCCc1ccc(CCC(N)(CO)CO)cc1 |  | 2.16% |
| CC(C)[N+](C)(CCOC(=O)C1c2ccccc2Oc2ccccc21)C(C)C |  | 18.6% and -22.6% |
| C=C1C(O)CCC2(C)CC3(OC)OC(=O)C(C)=C3CC12 (stereo not given) |  | -6.87% |
| CC(C)=CCC[C@](C)(O)[C@H]1CC[C@]2(C)[C@@H]1[C@H](O)CC1[C@@]3(C)CC[C@H](O)C(C)(C)C3[C@@H](O[C@@H]3O[C@H](CO)[C@@H](O)[C@H](O)[C@H]3O[C@@H]3OC[C@@H](O)[C@H](O)[C@H]3O)C[C@]12C (stereo not given in full) |  | -16.8% |
| CC1=CCC2C(C)(CO)CCCC2(CO)C1CO (stereo not given) |  | -19.8% |
| CN(C)c1nc(NC2CCC(NCCc3ccc(Br)cc3OC(F)(F)F)CC2)nc2ccccc12 (stereo not given) | 13.5 µM (active) |  |
| COC(=O)[C@@H]1[C@H]2C[C@H]3c4[nH]c5ccccc5c4CCN3C[C@@H]2CC[C@@H]1O |  | -9.53% and 22.3% |
| C=C1CC2C3(C)C(O)CC(=O)C(C)(C)C3C(OC(C)=O)C(OC(C)=O)C2(C)C2C(=O)OC(C)(C(=O)OC)C(=O)C12C (stereo not given) |  | -16.8% |
| COCc1c(Cl)ccc2c1CC[C@H]2c1ncc[nH]1 |  | 11% |
| CNC(=O)CN(CCN(CCN(CC(=O)[O-])CC(=O)NC)CC(=O)[O-])CC(=O)[O-].O.[Gd+3] |  | 0.837% |
| COc1cc2c(cc1OCCCN1CCCC1)N=C(N)C21CCC1 |  | 5.59% |
| CC(=O)ON=C1C(c2c(O)[nH]c3cc(Br)ccc23)=Nc2ccccc21 |  | 53.3% |

| Structure (SMILES) | Potency | activation |
| --- | --- | --- |
| CC[C@@H](C)[C@H](NC(=O)[C@H](CC1CCCCC1)NC(=O)c1ccno1)C(=O)N1CCC2(CCc3ccccc32)CC1 |  | 0.928% and 1.43% |
| C=C[C@H]1[C@H](O[C@@H]2O[C@H](CO)[C@@H](O)[C@H](O)[C@H]2O)OC=C(C(=O)OC)[C@H]1C[C@@H]1c2cc(O)c(O)cc2CCN1C(C)=O |  | -6.11% |
| C=C1C(=O)OC2C=C(C)CCC=C(C)CCC12 (stereo not given) |  | 22% |
| CC[N+](C)(C)c1cccc(O)c1 |  | 3.57% |
| CN1CCc2c(n(Cc3ccc(C(=O)NO)cc3)c3ccccc23)C1 |  | 23.6% |
| CC(C)=CCC[C@](C)(O[C@@H]1O[C@H](CO)[C@@H](O)[C@H](O)[C@H]1O)[C@H]1CC[C@]2(C)[C@@H]1[C@H](O)CC1[C@@]3(C)CC[C@H](O)C(C)(C)C3[C@@H](O[C@@H]3O[C@H](CO)[C@@H](O)[C@H](O)[C@H]3O[C@@H]3O[C@@H](C)[C@H](O)[C@@H](O)[C@H]3O)C[C@]12C (stereo not given in full) |  | -21.4% |
| CC(C)(C)NC(=O)[C@H]1CN(Cc2cccnc2)CCN1C[C@@H](O)C[C@@H](Cc1ccccc1)C(=O)N[C@H]1c2ccccc2C[C@H]1O |  | 18.3% |
| Nc1nc(=O)n([C@H]2C[C@H](O)[C@@H](CO)O2)cc1F |  | -4.59% |
| COc1ccc2cc3[n+](cc2c1OC)CCc1cc2c(cc1-3)OCO2 |  | -7.97% |
| NS(=O)(=O)c1cc(C(=O)O)cc(N2CCCC2)c1Oc1ccccc1 |  | -9.6% |
| C[C@H]1O[C@@H](O[C@H]2CC[C@@]3(C)C(CC[C@]4(C)C3CC=C3C5CC(C)(C)CC[C@]5(C(=O)O)CC[C@]34C(=O)O)C2(C)C)[C@H](O)[C@@H](O)[C@@H]1O (stereo not given in full) |  | -12.2% |
| O=C(O)Cc1ccc2oc(-c3ccc(NC(=O)/C=C/c4ccc(Br)cc4)c(F)c3)nc2c1 |  | 25.8% |
| O=C(Nc1nnc(-c2ccco2)o1)c1cc(-c2ccccc2)nc2ccccc12 |  | -15% |
| CC(F)(F)CN1CCOc2c(nn(-c3ccccc3Cl)c2-c2ccc(Cl)cc2)C1=O |  | 10% |
| CCC(C)(C)c1ccc(CC(C)CN2C[C@@H](C)O[C@@H](C)C2)cc1 (stereo not given in full) |  | -16.4% |
| CC(=O)C1=CCC2C3CCC4CC(O[C@@H]5O[C@H](CO)[C@@H](O[C@@H]6O[C@@H](C)[C@H](O)[C@@H](O)[C@H]6O)[C@H](O)[C@H]5O[C@@H]5O[C@H](CO)[C@@H](O)[C@H](O)[C@H]5O)CCC4(C)C3CCC12C (stereo not given in full) |  | -10.7% |
| COc1cccc(-c2cc(F)ccc2C2Cc3nc(N)nc(C)c3C(=O)N2)n1 (stereo not given) |  | 2.86% |
| COc1ccc(CCN(C)CCCC(C#N)(c2cc(OC)c(OC)c(OC)c2)C(C)C)cc1OC (stereo not given) |  | -8.73% |
| COc1cc(/C=C2\CCCN([C@@H](C)c3ccc(F)cc3)C2=O)ccc1-n1cnc(C)c1 |  | -22.3% |
| CNc1cc(NS(=O)(=O)c2ccc(N)cc2)nc(NC)n1 |  | -5.43% |
